Data taken from PubChem BioAssay (NCATS).
Inconclusive results are not listed. A call without a number means that no potency is given here. Unmarked numbers belong to inactive results. Activity calls are given as the source filed them. Unless noted, calls follow the shape of the dose curve; as a rule, active = well fitted curve in the direction sought with a large enough effect; inconclusive = small, poorly fitted or top-dose-only effect, or another doubt; inactive = no such curve, though single readings can be large; an effect the other way counts as inactive or inconclusive.

Assays:
[1] = qHTS for Inhibitors of Plasmodium falciparum (GB4) proliferation (AID 504315); also: nearly all actives have a fitted effect of over 50% in size; also: potency is read from the fitted curve at half-maximal effect
Procedure, shortened: (§1)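 Parasite growth measured as SYBR Green DNA fluorescence (ex 485, em 535 nm) after overnight lysis following 72 h culture at 37 °C, 0.3% parasitemia, 2.5% hematocrit. Values normalized against DMSO and 0.29 uM artemisinin controls, with plate-stack correction.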

[2] = qHTS for Inhibitors of Plasmodium falciparum (7G8) proliferation (AID 504316); also: nearly all actives have a fitted effect of over 65% in size; also: potency is read from the fitted curve at half-maximal effect; as to activity change, negative = inhibition: series mostly up to about 6.7 µM
Procedure, shortened: as §1

[3] = qHTS for Inhibitors of Plasmodium falciparum (HB3) proliferation (AID 504318); also: nearly all actives have a fitted effect of over 60% in size; also: potency is read from the fitted curve at half-maximal effect
Procedure, shortened: as §1

[4] = qHTS for Inhibitors of Plasmodium falciparum (CP250) proliferation (AID 504320); also: potency is read from the fitted curve at half-maximal effect
Procedure, shortened: as §1

[5] = target: Atrial natriuretic peptide receptor 1 (Homo sapiens) (UniProt P16066); test: Natriuretic polypeptide receptor (hNpr1) antagonism - Pilot CMLD screen (AID 1347052; calls by dose curve;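 also: cGMP level read as GloSensor luciferase luminescence after agonist stimulation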; also: potency is read from the fitted curve at half-maximal effect;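 as to activity change, negative = inhibition: HEK293 cells with hNpr1 stimulated by hNppA peptide at 0.1 nM; series mostly up to about 9.2 µM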)
Atrial natriuretic peptide receptor 1 (Homo sapiens), sequence (P16066 whole entry, looked up): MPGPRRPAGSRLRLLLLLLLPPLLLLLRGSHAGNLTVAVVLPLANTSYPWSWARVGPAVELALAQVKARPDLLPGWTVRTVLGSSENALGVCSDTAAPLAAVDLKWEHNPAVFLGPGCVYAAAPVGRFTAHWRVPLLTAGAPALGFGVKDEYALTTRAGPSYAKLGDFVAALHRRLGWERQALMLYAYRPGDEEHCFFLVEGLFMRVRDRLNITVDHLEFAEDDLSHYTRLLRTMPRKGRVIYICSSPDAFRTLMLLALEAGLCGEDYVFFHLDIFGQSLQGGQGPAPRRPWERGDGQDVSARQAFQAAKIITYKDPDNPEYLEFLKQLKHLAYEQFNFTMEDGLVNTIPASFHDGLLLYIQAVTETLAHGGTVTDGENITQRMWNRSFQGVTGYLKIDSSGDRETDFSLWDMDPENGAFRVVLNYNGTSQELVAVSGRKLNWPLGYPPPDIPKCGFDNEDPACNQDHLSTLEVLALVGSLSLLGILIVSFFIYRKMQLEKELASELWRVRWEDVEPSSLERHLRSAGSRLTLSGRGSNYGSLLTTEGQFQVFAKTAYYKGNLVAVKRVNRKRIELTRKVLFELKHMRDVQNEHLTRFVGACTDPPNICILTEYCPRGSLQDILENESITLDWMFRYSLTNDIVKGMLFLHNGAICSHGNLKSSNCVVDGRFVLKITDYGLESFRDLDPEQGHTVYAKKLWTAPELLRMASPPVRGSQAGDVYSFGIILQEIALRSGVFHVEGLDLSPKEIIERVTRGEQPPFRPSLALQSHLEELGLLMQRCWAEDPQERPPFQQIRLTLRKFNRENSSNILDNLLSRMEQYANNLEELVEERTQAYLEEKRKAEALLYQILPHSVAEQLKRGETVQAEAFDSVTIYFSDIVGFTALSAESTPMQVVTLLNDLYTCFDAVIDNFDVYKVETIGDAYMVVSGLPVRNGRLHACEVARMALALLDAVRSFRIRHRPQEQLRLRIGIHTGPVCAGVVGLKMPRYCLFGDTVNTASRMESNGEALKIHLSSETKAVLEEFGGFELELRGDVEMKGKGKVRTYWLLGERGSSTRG

[6] = target: Cytochrome P450 2C9 (Homo sapiens) (UniProt P11712); test: qHTS Assay for Inhibitors and Substrates of Cytochrome P450 2C9 (AID 883); also: nearly all actives have a fitted effect of over 60% in size
Cytochrome P450 2C9 (Homo sapiens), sequence (P11712 whole entry, looked up): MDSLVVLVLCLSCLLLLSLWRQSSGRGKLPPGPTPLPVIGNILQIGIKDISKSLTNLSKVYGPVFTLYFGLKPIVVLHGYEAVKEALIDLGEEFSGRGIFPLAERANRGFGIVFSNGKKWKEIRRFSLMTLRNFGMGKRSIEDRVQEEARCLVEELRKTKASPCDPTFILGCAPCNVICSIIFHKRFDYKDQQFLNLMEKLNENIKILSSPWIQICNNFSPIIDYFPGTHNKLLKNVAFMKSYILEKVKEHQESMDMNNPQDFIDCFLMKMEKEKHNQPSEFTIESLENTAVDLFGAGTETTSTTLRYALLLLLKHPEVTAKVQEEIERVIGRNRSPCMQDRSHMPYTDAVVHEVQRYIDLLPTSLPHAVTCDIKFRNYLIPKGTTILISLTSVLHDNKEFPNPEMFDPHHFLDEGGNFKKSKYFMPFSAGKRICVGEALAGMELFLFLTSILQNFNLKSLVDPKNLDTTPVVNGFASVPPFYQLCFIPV
Procedure, shortened: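 Inhibition of CYP2C9 is scored as loss of luminescence, with 57uM sulphaphenazole defining 100% inhibition. Substrate Luciferin-H is used at 100uM, equal to its KM; enzyme at 10nM in 25mM KPO4, 60 min at 37C with NADPH regeneration.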

[7] = target: Cytochrome P450 3A4 (Homo sapiens) (UniProt P08684); test: qHTS Assay for Inhibitors and Substrates of Cytochrome P450 3A4 (AID 884); also: series mostly up to about 57 µM; nearly all actives have a fitted effect of over 50% in size
Cytochrome P450 3A4 (Homo sapiens), sequence (P08684 whole entry, looked up): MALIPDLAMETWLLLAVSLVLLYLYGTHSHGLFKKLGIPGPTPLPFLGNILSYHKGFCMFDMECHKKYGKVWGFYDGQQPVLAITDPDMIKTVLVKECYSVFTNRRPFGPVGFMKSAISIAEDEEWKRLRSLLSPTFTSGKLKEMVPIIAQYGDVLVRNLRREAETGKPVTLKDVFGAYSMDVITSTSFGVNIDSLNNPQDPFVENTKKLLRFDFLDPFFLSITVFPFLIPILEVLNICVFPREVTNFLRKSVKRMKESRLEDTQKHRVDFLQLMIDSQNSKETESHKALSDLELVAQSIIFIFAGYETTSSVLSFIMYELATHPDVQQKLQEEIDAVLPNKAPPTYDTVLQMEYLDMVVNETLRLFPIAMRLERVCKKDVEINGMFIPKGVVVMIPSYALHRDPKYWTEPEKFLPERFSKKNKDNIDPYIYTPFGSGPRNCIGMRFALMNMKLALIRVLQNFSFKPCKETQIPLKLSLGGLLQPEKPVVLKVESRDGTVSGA
Procedure, shortened: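 Luminescent readout of luciferin produced by CYP3A4 (20 nM) dealkylation of Luciferin-PPXE, 25 uM (its KM). NADPH-driven reaction ran 60 min at RT after 10 min compound preincubation; data scaled to 57 uM ketoconazole as 100% inhibition.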

[8] = target: Cytochrome P450 2D6 (Homo sapiens) (UniProt P10635); test: qHTS Assay for Inhibitors and Substrates of Cytochrome P450 2D6 (AID 891);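 also: luciferin methyl ether substrate demethylated by CYP2D6 with NADPH regeneration; nearly all actives have a fitted effect of over 60% in size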
Cytochrome P450 2D6 (Homo sapiens), sequence (P10635 whole entry, looked up): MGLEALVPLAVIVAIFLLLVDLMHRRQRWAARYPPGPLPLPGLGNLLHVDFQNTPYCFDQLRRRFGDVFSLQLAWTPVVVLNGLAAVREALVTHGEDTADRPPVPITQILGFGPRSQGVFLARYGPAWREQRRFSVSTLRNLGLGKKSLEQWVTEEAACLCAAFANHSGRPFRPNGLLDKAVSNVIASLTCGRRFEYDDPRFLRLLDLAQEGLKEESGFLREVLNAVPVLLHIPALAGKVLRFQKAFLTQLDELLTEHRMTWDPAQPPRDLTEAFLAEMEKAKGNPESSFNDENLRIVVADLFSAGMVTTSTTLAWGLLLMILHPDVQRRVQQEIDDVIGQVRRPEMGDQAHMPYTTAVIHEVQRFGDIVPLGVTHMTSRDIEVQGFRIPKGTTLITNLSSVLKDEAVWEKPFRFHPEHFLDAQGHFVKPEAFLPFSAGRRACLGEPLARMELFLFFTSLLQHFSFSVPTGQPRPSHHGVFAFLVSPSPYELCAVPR
Procedure, shortened: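 Luminescent read-out of luciferin formed by 5 nM human CYP2D6 demethylating 30 uM Luciferin-ME EGE (Km level) over 60 min at room temperature after NADPH regeneration addition. Data normalized to full inhibition by 1.43 uM quinidine.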

[9] = target: Cytochrome P450 2C19 (Homo sapiens) (UniProt P33261); test: qHTS Assay for Inhibitors and Substrates of Cytochrome P450 2C19 (AID 899); also: nearly all actives have a fitted effect of over 60% in size
Cytochrome P450 2C19 (Homo sapiens), sequence (P33261 whole entry, looked up): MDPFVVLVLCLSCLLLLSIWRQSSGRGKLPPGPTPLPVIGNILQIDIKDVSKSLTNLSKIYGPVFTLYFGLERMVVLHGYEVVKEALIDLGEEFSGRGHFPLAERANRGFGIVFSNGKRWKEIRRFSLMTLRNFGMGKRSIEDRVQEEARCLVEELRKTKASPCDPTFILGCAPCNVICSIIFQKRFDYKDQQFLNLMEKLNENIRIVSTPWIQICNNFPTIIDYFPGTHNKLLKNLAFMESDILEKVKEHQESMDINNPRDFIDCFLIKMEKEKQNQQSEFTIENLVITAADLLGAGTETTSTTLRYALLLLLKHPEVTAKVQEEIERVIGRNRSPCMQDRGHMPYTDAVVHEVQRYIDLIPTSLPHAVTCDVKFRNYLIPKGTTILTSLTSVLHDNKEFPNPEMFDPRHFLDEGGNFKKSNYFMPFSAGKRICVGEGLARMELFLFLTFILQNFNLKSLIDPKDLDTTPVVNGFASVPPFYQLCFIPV
Procedure, shortened: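 5nM enzyme + 10uM Luciferin-H EGE (=KM), 50mM KPO4; cpd pin-transferred, 10 min 37C; NADPH regen, 60 min 37C; stopped w/ luciferin detection reagent, 20 min; luminescence. Normalized to 57uM ketoconazole (AC100).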

SMILES | Potency [1] | Potency [2] | Potency [3] | Potency [4] | Potency [5] | activity change, negative = inhibition [6] | activity change, negative = inhibition [7] | activity change, negative = inhibition [8] | activity, negative = inhibition [9]
COC1=C[C@H](C(=O)NCc2ccc(Br)cc2)[C@H](C)[C@@H](c2ccccc2)CC1=O | inactive | inactive | inactive | inactive | inactive | – | – | – | –
Cc1cc2c(c(=O)n1Cc1ccccc1)[C@H]1O[C@](CCCCN3C(=O)c4ccccc4C3=O)(Cc3ccccc31)O2 | 1.9 µM (active) | 1.69 µM (active) | 1.69 µM (active) | 1.35 µM (active) | inactive | – | – | – | –
O=C1[C@@H]2[C@H]3[C@H](O)[C@H](O)CC(=NOC[C@@H](O)COCc4ccco4)[C@@H]3CC[C@H]2C(=O)N1C[C@@H]1CCCO1 | inactive | inactive | inactive | inactive | inactive | – | – | – | –
O=C1C[C@@H](c2ccccc2)[C@H](c2ccc(Br)cc2)O1 | inactive | inactive | inactive | inactive | inactive | – | – | – | –
COc1ccc(COC(=O)NN=C2C[C@@H](O)[C@@H](O)[C@@H]3[C@H]4C(=O)N([C@@H](C)c5ccccc5)C(=O)[C@@H]4CC[C@H]23)cc1 | inactive | inactive | inactive | inactive | inactive | – | – | – | –
COC(=O)CC=C[C@@H](C)[C@H](NC(=O)OCC(Cl)(Cl)Cl)c1cccc(OC)c1 | inactive | inactive | inactive | inactive | inactive | – | – | – | –
CC(C)=CCCC(C)=CCON=C1C[C@@H](O)[C@@H](O)[C@@H]2[C@H]3C(=O)N(c4cccc(Oc5ccccc5)c4)C(=O)[C@@H]3CC[C@H]12 | inactive | inactive | inactive | inactive | inactive | – | – | – | –
CC(C)=CCN1C(=O)[C@]2(O[C@H](C)CC3=CCCC32)c2c(Br)cccc21 (some centres undefined) | inactive | inactive | inactive | inactive | inactive | – | – | – | –
COc1cc2c(c(OC)c1OC)CC(C)=C(C)CC2NC(=O)C(F)(F)F (centres undefined) | inactive | inactive | inactive | inactive | inactive | – | – | – | –
C=CCOC(=O)N[C@H](c1cccc(OC)c1)[C@H](C)C=CCC(=O)OC | inactive | inactive | inactive | inactive | inactive | – | – | – | –
CC1(OC(=O)C2CCCC2)C(=O)C=C2C=C(c3ccsc3)N(Cc3ccccc3)C=C2C1=O (centres undefined) | inactive | inactive | – | inactive | inactive | – | – | – | –
COCCN1C(=O)C2=C(C1=O)C1N(C)c3ccccc3[C@@]13C[C@@H](CO)N(S(=O)(=O)c1ccc(OC)cc1)C3=N2 (some centres undefined) | inactive | inactive | inactive | inactive | inactive | – | – | – | –
CC(C)C(=O)NC(=O)[C@@H]1CCCN1C(=O)C=Cc1ccccc1 | inactive | inactive | inactive | inactive | inactive | – | – | – | –
C=C(C)C(O)C=Cc1ccc(C(F)(F)F)cc1 (centres undefined) | inactive | inactive | inactive | inactive | 5.31 µM (active) | – | – | – | –
COCC=CC1=CC2=CC(=O)C(C)(OC(=O)c3cnc4ccccc4n3)C(=O)C2=CN1CCCCO (centres undefined) | inactive | inactive | inactive | inactive | inactive | – | – | – | –
COC(=O)C1=C(C)N(Cc2ccccc2)C(=S)NC1CCc1ccccc1 (centres undefined) | inactive | inactive | – | inactive | inactive | – | – | – | –
CNc1ccccc1C(=O)OCC(C)=O | inactive | inactive | inactive | inactive | inactive | 24.8% [at 11.4 µM] | -11.5% [at 11.4 µM] | 9.06% [at 11.4 µM] | -17.8% [at 11.4 µM]
COCCN1C(=O)NC(CCc2ccccc2)C(C(=O)OC)=C1C (centres undefined) | inactive | inactive | inactive | inactive | inactive | – | – | – | –
COc1ccc2c(c1)C(=O)[C@@H](OC(=O)NS(=O)(=O)c1ccc(F)cc1)[C@H](c1ccc(OC)c(Br)c1)O2 | inactive | inactive | inactive | inactive | inactive | – | – | – | –
COc1cc(CO[C@H]2C=C[C@@H](c3ccccc3)O[C@H]2CO)cc(OC)c1 | inactive | inactive | – | inactive | inactive | – | – | – | –
C=CCN1C(=O)[C@]2(O[C@H](C)CC3=CCCC32)c2c(Br)cccc21 (some centres undefined) | inactive | inactive | – | inactive | inactive | – | – | – | –
COc1ccc2c(c1)CO[C@H]([C@H](O)CO)[C@H]2C=CC#Cc1ccc(C(C)(C)C)cc1 | inactive | – | inactive | inactive | inactive | – | – | – | –
O=C1[C@H]2[C@@H]3[C@@H](O)[C@H](O)CC(=NOCc4ccccc4)[C@@H]3CC[C@H]2C(=O)N1Cc1ccc2c(c1)OCO2 | inactive | – | inactive | inactive | inactive | – | – | – | –
c1ccc(CCc2nc(-c3ccccc3)oc2NC2CCCCC2)cc1 | inactive | – | inactive | – | inactive | – | – | – | –
COCC=CC1=CC2=CC(=O)C(C)(OC(=O)c3cnc4ccccc4n3)C(=O)C2=CN1CCc1c[nH]c2ccccc12 (centres undefined) | inactive | – | inactive | – | inactive | – | – | – | –
